# Test results: ChEMBL document CHEMBL3988442, “University of Dundee, Small-Polar-MMV Screening Library” (2021)
# For some assays here: Entries with a potency or affinity are not part of this list.
# Assays:
# Design in all cases: scale not given: direction of the effect not stated beside the values
# [1] = biological target: Protein translocase subunit SecA (Escherichia coli (strain K12)) (UniProt P10408); assay: Assay to Identify E. coli SecA ATPase Inhibitors; type: functional; conditions: 30 µM
# [2] = biological target: T1, Ubiquitin-activating enzyme e1, putative (Leishmania donovani (strain BPK282A1)) (UniProt E9BSI1); assay: Leishmania donovani Ubiquitin Activating Enzyme (LdE1); type: functional; conditions: 30 µM
# T1 sequence (whole entry): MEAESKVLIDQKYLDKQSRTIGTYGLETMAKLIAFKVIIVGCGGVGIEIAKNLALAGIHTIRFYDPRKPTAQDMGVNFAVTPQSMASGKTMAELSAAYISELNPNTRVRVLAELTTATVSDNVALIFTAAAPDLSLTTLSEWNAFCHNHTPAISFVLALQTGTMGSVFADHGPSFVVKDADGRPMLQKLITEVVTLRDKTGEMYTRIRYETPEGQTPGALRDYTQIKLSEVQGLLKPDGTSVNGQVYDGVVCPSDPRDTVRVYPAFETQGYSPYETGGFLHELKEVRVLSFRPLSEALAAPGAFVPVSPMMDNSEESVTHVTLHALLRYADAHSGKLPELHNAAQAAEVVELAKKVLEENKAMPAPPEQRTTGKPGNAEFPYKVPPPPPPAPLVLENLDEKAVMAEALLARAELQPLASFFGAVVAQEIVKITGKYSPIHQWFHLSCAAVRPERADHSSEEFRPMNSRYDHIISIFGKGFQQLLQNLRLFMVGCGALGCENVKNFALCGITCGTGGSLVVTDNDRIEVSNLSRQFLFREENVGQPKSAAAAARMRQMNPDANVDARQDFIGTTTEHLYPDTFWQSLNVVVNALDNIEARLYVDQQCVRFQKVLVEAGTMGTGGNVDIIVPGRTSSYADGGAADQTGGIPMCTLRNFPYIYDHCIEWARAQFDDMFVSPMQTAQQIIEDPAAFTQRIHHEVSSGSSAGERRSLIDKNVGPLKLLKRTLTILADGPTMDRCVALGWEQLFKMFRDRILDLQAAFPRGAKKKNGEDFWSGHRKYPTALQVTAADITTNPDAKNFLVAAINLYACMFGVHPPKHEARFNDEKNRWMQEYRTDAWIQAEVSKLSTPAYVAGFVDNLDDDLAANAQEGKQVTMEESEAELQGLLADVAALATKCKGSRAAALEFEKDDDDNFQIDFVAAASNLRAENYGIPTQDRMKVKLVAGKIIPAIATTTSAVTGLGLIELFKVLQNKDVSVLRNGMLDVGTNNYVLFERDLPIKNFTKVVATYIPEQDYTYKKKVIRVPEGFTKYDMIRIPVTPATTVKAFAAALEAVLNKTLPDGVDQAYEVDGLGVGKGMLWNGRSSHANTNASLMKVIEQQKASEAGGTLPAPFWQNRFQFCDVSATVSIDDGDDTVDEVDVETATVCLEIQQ
# [3] = biological target: AMP-activated protein kinase, AMPK (Homo sapiens) (UniProt P54646+O43741+P54619+Q9UGJ0+Q9Y478+Q13131+Q9UGI9); assay: AMP-dependent Kinase enzyme assay. An in vitro enzyme assay that detects ADP turnover that is directly proportional to AMPK activity. This uses naive AMPK that is activated during the assay with MK-8722; type: functional; conditions: 30 µM
# [4] = biological target: Sialic acid-binding Ig-like lectin 9 (Homo sapiens) (UniProt Q9Y336); assay: Hs-Siglec9 ALPHAscreen SOP 20170721; conditions: 10 µM
# Trypanosoma cruzi = assay: Trypanosoma cruzi phosphomannomutase and mannose-1-phosphate guanylyltransferase assay; type: functional; conditions: 10 µM
# [5] = biological target: T2, Arginase-2, mitochondrial (Homo sapiens) (UniProt P78540); assay: in vitro enzyme assay to detect the production of urea directly proportional to the activity of Arginase II; type: functional; conditions: 33.3 µM; further: in the data most compounds retested in dose-response had high values
# T2 sequence (whole entry): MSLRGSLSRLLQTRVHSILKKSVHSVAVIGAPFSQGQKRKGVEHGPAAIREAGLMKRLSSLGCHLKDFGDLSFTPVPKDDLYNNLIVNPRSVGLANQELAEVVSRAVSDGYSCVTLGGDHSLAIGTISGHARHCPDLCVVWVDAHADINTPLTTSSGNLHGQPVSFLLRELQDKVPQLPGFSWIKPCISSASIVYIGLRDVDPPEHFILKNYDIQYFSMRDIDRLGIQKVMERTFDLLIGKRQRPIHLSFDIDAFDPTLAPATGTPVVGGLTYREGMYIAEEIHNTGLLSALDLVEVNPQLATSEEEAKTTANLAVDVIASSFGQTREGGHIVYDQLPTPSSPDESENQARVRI
# [6] = biological target: T3, Proteasome subunit beta (Trypanosoma cruzi) (UniProt O96673); assay: Trypanosoma cruzi proteasome chymotrypsin-like activity (TcProtChymo) assay.; further: in the data most compounds retested in dose-response had high values; type: functional; conditions: 9.37 µM
# T3 sequence (whole entry): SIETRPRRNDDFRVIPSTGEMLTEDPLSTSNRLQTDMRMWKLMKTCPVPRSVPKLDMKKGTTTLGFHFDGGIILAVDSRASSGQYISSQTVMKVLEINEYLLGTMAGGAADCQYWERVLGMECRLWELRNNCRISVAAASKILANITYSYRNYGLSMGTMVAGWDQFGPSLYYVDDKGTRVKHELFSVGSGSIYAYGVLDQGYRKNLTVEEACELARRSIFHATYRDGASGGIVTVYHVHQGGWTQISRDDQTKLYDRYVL
# Homo sapiens = organism: Homo sapiens; assay: To identify inhibition of the IFN signalling (Jak-Stat) pathway via expression of an eGFP reporter gene under the control of an IFN-stimulated response element (ISRE) containing MxA promoter.; type: functional; conditions: 30 µM
# [7] = biological target: T4, Tyrosyl-tRNA synthetase, putative (Trypanosoma cruzi (strain CL Brener)) (UniProt Q4DSP6); assay: Trypanosoma cruzi tyrosyl tRNA synthetase (TcYRS) _High Tyrosine SOP; type: functional; conditions: 30 µM; further: in the data most compounds retested in dose-response had high values
# T4 sequence (whole entry): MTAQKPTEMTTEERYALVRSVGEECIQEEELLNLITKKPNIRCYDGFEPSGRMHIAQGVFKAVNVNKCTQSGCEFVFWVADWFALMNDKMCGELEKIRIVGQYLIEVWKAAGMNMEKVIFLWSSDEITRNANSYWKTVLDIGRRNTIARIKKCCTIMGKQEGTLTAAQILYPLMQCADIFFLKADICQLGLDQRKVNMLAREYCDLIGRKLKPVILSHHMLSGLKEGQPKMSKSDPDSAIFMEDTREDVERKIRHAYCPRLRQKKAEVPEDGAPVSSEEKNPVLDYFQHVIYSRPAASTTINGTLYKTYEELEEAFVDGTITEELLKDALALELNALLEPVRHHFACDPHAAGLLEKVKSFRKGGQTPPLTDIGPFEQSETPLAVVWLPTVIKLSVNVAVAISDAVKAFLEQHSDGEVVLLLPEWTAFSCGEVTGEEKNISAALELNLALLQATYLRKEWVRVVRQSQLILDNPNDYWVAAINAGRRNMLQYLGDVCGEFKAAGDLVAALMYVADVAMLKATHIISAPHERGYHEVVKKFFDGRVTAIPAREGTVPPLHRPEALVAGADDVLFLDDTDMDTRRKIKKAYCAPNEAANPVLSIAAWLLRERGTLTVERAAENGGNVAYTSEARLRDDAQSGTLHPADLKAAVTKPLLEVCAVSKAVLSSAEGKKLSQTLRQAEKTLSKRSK
# [8] = biological target: T4, Tyrosyl-tRNA synthetase, putative (Trypanosoma cruzi (strain CL Brener)); assay: Trypanosoma cruzi tyrosyl tRNA synthetase (TcYRS) SOP; type: functional; conditions: 30 µM
# [9] = biological target: Chromo domain-containing protein 1 (Saccharomyces cerevisiae (strain ATCC 204508 / S288c) (Baker's yeast)) (UniProt P32657); assay: ScCHD-1 Enzyme Inhibition Assay; type: functional; conditions: 30 µM; further: in the data most compounds retested in dose-response had high values
# Chain of Chromo domain-containing protein 1 (Saccharomyces cerevisiae (strain ATCC 204508 / S288c) (Baker's yeast)) (P32657 whole entry, the tested form may be a part): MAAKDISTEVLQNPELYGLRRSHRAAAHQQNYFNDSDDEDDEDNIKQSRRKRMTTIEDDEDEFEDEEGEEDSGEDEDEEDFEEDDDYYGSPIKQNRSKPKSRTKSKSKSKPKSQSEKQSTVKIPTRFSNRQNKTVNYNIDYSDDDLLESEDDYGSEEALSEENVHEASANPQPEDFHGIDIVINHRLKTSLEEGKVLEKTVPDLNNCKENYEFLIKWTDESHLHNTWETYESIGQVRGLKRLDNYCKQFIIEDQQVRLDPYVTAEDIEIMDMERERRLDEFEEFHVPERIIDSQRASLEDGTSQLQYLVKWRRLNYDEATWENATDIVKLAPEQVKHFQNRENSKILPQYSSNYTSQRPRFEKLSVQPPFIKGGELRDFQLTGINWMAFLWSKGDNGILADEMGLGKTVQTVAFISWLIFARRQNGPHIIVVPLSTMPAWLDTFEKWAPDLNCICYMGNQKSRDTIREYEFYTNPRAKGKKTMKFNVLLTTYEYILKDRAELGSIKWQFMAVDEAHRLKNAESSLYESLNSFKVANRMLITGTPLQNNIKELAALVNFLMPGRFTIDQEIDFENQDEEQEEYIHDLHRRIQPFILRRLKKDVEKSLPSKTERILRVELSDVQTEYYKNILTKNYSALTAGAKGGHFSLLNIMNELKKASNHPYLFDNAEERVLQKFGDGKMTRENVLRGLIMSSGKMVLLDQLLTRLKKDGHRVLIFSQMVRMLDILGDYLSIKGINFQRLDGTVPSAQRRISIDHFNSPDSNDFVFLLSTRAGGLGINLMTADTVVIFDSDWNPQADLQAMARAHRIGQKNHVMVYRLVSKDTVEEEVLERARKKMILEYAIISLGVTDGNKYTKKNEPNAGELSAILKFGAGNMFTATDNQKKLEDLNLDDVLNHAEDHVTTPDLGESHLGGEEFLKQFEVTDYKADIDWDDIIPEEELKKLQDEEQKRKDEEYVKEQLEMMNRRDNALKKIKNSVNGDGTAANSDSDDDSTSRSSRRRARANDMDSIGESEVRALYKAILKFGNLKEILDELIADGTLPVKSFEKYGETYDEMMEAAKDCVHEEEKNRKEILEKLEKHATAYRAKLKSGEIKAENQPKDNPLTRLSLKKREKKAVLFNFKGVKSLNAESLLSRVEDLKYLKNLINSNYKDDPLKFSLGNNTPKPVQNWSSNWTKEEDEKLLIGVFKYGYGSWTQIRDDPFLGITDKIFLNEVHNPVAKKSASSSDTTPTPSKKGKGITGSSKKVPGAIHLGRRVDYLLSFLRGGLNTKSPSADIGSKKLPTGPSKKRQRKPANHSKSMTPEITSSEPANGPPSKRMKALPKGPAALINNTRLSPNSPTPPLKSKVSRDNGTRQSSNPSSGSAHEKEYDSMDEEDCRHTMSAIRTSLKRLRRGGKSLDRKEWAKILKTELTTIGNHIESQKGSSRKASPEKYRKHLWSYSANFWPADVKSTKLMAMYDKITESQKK
# Chain of Protein translocase subunit SecA (Escherichia coli (strain K12)) (P10408 whole entry): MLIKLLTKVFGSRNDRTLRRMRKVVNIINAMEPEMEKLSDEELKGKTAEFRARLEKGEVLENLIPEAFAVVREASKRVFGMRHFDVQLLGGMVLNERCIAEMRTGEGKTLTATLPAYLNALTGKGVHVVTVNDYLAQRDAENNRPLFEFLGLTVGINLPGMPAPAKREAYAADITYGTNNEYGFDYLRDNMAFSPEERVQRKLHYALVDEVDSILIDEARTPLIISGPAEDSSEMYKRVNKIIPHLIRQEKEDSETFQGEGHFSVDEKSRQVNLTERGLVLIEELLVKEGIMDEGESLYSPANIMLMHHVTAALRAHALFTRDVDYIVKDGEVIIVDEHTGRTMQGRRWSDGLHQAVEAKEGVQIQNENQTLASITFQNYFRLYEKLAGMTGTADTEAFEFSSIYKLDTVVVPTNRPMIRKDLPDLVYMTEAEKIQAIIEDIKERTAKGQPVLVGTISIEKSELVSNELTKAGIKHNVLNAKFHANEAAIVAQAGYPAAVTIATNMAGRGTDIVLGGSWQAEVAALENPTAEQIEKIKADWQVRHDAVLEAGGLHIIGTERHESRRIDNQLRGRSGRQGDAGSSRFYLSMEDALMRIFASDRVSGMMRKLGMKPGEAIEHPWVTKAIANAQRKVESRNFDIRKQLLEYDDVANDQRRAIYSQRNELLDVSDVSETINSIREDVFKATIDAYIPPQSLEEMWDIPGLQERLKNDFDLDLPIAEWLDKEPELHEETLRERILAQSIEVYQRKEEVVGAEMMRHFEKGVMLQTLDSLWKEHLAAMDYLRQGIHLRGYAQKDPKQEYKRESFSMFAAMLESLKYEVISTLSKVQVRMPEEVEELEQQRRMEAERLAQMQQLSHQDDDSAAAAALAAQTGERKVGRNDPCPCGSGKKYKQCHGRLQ
# Chain of Sialic acid-binding Ig-like lectin 9 (Homo sapiens) (Q9Y336 whole entry): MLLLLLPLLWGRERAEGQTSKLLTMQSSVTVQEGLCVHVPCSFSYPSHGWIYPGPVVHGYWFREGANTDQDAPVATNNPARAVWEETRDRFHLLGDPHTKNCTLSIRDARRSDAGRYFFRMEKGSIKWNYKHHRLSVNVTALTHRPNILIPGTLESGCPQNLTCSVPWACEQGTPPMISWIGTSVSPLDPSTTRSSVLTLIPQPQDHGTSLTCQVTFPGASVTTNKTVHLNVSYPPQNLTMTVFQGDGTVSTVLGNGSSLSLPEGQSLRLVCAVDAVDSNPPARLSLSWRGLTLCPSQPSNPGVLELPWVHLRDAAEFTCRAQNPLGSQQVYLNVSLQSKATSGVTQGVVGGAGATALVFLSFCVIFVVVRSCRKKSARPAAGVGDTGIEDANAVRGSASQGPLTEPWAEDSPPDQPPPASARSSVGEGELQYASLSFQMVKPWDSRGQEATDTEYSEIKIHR
SMILES,Percent Effect [1] [%],Percent Effect [2] [%],Percent Effect [3] [%],Percent Effect [4] [%],Percent Effect (Trypanosoma cruzi) [%],Percent Effect [5] [%],Percent Effect [6] [%],Percent Effect (Homo sapiens) [%],Percent Effect [7] [%],Percent Effect [8] [%],Percent Effect [9] [%]
Cn1cc(C2CCCN2C(=O)c2ccc(Br)o2)cn1 (stereo unspecified),-4.98,13.2,2.02,-8.81,-3.64,1.08,1.27,16.1,0.493,1.24,1.07
COc1c(C2CCCN2Cc2cc(C)no2)c(C)nn1C (stereo unspecified),-1.92,8.11,-4.61,-2.24,-5.11,3.88,11.3,15.9,4.95,11,-0.457
CCN(CC)C(=O)CN(C)C1CCc2ccccc21 (stereo unspecified),-0.321,18.4,-0.859,-2.93,3.57,3.83,18.7,11.3,8.33,21.9,-9.79
COCCNC(=O)[C@H]1C[C@@H]2CCN(c3nncs3)C[C@H]2O1,-0.719,-8.11,6.18,-4.67,-1.37,1.67,-0.254,7,5.94,6.1,1.42
CCOc1nnc(CN2CCOC(CNc3cccnn3)C2)s1 (stereo unspecified),-1.03,20.8,-24.7,-0.385,2.43,-3.92,11.8,10.6,16.5,7.32,-11.3
CCCC(=O)N1CCC(O)(Cn2c(CC)nc3ccccc3c2=O)CC1,-1.08,17.6,21.5,-2.15,3.16,-1.16,9.2,17.3,4.3,3.9,-6.13
O=C(CN1CCCCC1Cn1cccn1)NC1CCN(C2CC2)CC1 (stereo unspecified),-0.952,0,-4.99,6.13,-1.16,-4.29,13.3,1.18,0.529,2.44,-1.27
COc1ccc(C(=O)Nc2cnn(CC(=O)NC3CCCC3)c2)c(O)c1,-2.21,13.7,-8.3,5.57,3.77,0.798,9.16,-10.3,11.5,25.9,-3.82
CCn1nc(CNC(=O)C2CC(=O)N(C3CCCC3)C2)c2ccccc21 (stereo unspecified),-9.13,2.7,3.05,28.4,-1.74,-2.86,3.79,10.4,-0.529,2.44,-3.19
COc1ccc(CN(C)CC2CCCN2c2cccnn2)cc1F (stereo unspecified),1.17,15.6,13.3,-7.91,-2.25,-7.79,13.8,18.7,7.62,18.8,-22.1
Cc1cc(C[C@@H]2COC[C@@H]2NC(=O)Cn2c(=O)oc3ccccc32)on1,-0.169,5.48,1.35,-2.12,3.33,8.64,1.77,-6.43,4.3,7.5,1.28
CCn1cnnc1CNC(=O)c1cc(Cl)ccc1OC,-2.18,8.86,8.8,-1.08,-2.56,3.66,11.2,7.84,9.38,15.2,-11.8
O=C(c1cscn1)N1CC[C@]2(C[C@@H](OCCN3CCCC3)CO2)C1,-1.81,13.3,1.02,-2.21,-2.95,-0.699,11.4,7.58,5.32,14.1,-0.0589
CNC(=O)C1CCN(C(=O)CCn2cccn2)CC1,-7.35,13.5,2.1,7.36,-4.92,5.73,-1.44,19.3,-0.99,-1.22,6.84
NC(=O)COc1cccc(C(=O)N2CCCC(n3cccn3)C2)c1 (stereo unspecified),-3.05,13.5,-1.18,4.63,8.45,1.29,16,4.13,4.95,28.1,-6.2
CNC(=O)CCc1cc(C)nc(C2CCCN2)n1 (stereo unspecified),-2.12,-1.35,6.23,2.54,-1.78,3.02,5.62,13.2,3.23,-3.9,6.64
